Test results reported in PubChem BioAssay (NCATS).
Results filed as inconclusive are left out. Activity calls are given as the source filed them. Unless noted, the call rests on the fitted dose curve; in most records, active means well fitted curve in either direction with a large enough effect (not every such curve was filed as active); inconclusive means small, poorly fitted or top-dose-only effect, or another doubt; inactive means flat fitted curve, though single readings scatter.

What was measured:
[1] = molecular target: Lysosomal acid glucosylceramidase (Homo sapiens) (UniProt P04062); test: Glucocerebrosidase-p2 (AID 348; in the data active means potency below about 10 µM; further: potency means the concentration at half of the fitted maximal effect); details: purified GBA, blue fluorogenic substrate, 40 min
Procedure, shortened: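 Normal human glucocerebrosidase (0.2 nM) with blue fluorogenic substrate (80 uM final) in citrate/phosphate pH 5.9 with 10mM sodium taurocholate, 0.01% tween-20; 40 min RT, NaOH/glycine stop; fluorescence Ex 365/Em 440; AC50 from a titration from 0.6 nM upwards.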

[2] = AP1 Signaling Pathway (AID 357); details: ME-180 AP-1-bla reporter, EGF-induced, beta-lactamase ratio, 5 h; at 7.69 µM (top of the series) unless noted;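 further: ME-180 reporter cells stimulated with EGF at its EC50 level; on the % scale 0 is the no-effect control and ±100 the full control effect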
Procedure, shortened: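 A ratiometric CCF4 readout (405 nm excitation; 460 and 530 nm emission) quantified AP-1-driven beta-lactamase in ME-180 cells after 5 h with compound and EC50 EGF; AC50 values were derived for activators and inhibitors.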

[3] = molecular target: Cytochrome P450 1A2 (Homo sapiens) (UniProt P05177); test: p450-cyp1a2 (AID 410; calls by dose curve; further: potency means the concentration at half of the fitted maximal effect;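 on activity change, negative = inhibition: -100% = full effect of reference inhibitor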); details: recombinant CYP1A2, luciferin-ME demethylation, luminescence; series mostly up to 11.4 µM
Procedure, shortened: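 20nM CYP1A2, 100uM Luciferin-ME (=Km), 100mM KPO4; cpd 10 min RT; +NADPH regen, 60 min RT; stop/detect 20 min; luminescence. Normalized to furafylline 57 uM = full inhibition.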

[4] = NFAT Signaling Pathway (AID 444); details: Jurkat NFAT-bla M1, carbachol, beta-lactamase ratio, 5 h; at 7.69 µM (top of the series) unless noted;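 further: carbachol stimulus at about its EC50 of 1 µM final; on the % scale 0 is the no-effect control and ±100 the full control effect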
Procedure, shortened: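 Jurkat cells with NFAT-driven β-lactamase reporter and co-expressed M1 receptor, stimulated with carbachol (final 1 uM, ~EC50), compound titration, 5 h at 37 °C. CCF4 loaded 1 h at RT; 460/530 nm ratio gave %activity and AC50.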

[5] = Stat Signaling Pathway (AID 446); details: ME-180 (cervical carcinoma) SIE beta-lactamase reporter, IL-6 stimulated, 5 h; at 7.69 µM (top of the series) unless noted;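 further: ME-180 cervical cancer cells given 40 pM IL-6 alongside compound; SIE-controlled beta-lactamase reporter measured as 460/530 nm FRET emission ratio; on the % scale 0 is the no-effect control and ±100 the full control effect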
Procedure, shortened: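 Overnight-plated ME-180 cells bearing a STAT Inducible Element beta-lactamase reporter; 5 h co-exposure to compound and 40 pM IL-6; values normalized to 300 pM IL-6 and 125 nM JAK inhibitor controls.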

[6] = molecular target: Glucocorticoid receptor (Homo sapiens) (UniProt P04150); test: GR-GFP Redistribution (AID 450;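 active means compounds whose dose series gives a full or clear partial fitted curve of increased nuclear translocation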; further: potency means the concentration at half of the fitted maximal effect); details: U2OS GR-GFP nuclear translocation, laser cytometry, 2 h
[7] = molecular target: Mitogen-activated protein kinase 10 (Mus musculus) (UniProt Q61831); test: JNK3 AlphaScreen Assay (AID 530); details: JNK3 lysate, c-Jun phosphorylation; series mostly up to 11.4 µM;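 further: kinase came from lysate of stimulated human HepG2 cells; signal reports phosphorylation of biotinylated GST-cJun 1-79 at Ser73 with 10 µM ATP; on the % scale 0 is the no-effect control and ±100 the full control effect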
Procedure, shortened: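 HepG2 lysate (IL-1b/TNFa pre-activated) + biotin-GST-cJun 1-79 + anti-pSer73 cJun; cpd titration, 15 min RT; ATP 10 uM start; Tris pH 7.6, MgCl2, DTT, vanadate; beads in EDTA buffer; AlphaScreen.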

[8] = molecular target: 3',5'-cyclic-AMP phosphodiesterase 4B (Homo sapiens) (UniProt Q07343); test: qHTS Assay for Inhibitors of PDE-IV (AID 607; active means well fitted activation curve with a large enough effect in the main read-out, with a control signal flat, not every such curve was filed as active; further: % of control where 0% means no effect); details: HEK293 ACTOne CNG channel cells, membrane potential fluorescence; series mostly up to 22.9 µM
Procedure, shortened: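 Live HEK293 cells with a modified cyclic nucleotide-gated (CNG) channel report intracellular cAMP via membrane-potential dye fluorescence (ex 535/em 590 nm). Endogenous PDE-IV was targeted. Compounds were tested at up to 22.9 uM final; RO 20-1724 100 uM served as control.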

[9] = molecular target: Glucocorticoid receptor (Homo sapiens) (UniProt P04150); test: GR-EFC Redistribution (AID 451; calls by dose curve; further: potency means the concentration at half of the fitted maximal effect); details: CHO-K1 GR-EFC translocation, beta-gal luminescence, 2 h
Procedure, shortened: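 CHO-K1 cells expressing nuclear EA and GR-ED fragments of b-gal; compounds titrated up to 46 uM final, 2 h at 37 C. GR nuclear translocation read as complemented b-gal luminescence after 1 h RT detection.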

[10] = molecular target: Cytochrome P450 2C19 (Homo sapiens) (UniProt P33261); test: qHTS Assay for Inhibitors and Substrates of Cytochrome P450 2C19 (AID 899; active means well fitted inhibition curve with a large enough effect; further: on the % scale 0 is the no-effect control and ±100 the full control effect; nearly all actives have a fitted effect of over 60% in size); details: recombinant CYP2C19, luciferin-H EGE luminescence; series mostly up to 11.4 µM
Procedure, shortened: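 Signal comes from luciferase acting on luciferin released by CYP2C19-mediated hydroxylation of Luciferin-H EGE, 10uM (KM). Assay mix: 5nM enzyme, 50mM KPO4; 60 min at 37C with NADPH regeneration. Data normalized against 57uM ketoconazole.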

Glucocorticoid receptor (Homo sapiens), sequence (P04150 whole entry, looked up, the tested form may be a part): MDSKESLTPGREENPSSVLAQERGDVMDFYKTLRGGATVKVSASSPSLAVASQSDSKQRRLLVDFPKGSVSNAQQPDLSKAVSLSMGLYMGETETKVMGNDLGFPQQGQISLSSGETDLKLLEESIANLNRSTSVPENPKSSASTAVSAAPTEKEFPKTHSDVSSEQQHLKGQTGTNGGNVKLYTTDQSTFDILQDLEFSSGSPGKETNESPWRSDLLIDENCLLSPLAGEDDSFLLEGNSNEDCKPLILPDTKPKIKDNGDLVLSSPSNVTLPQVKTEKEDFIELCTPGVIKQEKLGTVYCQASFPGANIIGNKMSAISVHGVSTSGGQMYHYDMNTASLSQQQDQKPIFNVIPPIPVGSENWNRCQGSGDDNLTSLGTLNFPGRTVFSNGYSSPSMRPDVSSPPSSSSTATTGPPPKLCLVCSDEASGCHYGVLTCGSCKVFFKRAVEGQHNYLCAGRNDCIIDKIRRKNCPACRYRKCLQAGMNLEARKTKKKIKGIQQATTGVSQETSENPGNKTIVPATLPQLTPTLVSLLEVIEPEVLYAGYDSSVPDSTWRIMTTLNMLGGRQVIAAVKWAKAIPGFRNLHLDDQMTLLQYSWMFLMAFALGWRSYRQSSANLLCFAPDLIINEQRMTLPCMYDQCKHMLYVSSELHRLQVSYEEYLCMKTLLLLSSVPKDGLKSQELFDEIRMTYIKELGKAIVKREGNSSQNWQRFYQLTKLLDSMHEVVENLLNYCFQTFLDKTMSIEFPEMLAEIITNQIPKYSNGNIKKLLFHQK
Cytochrome P450 1A2 (Homo sapiens), sequence (P05177 whole entry, looked up): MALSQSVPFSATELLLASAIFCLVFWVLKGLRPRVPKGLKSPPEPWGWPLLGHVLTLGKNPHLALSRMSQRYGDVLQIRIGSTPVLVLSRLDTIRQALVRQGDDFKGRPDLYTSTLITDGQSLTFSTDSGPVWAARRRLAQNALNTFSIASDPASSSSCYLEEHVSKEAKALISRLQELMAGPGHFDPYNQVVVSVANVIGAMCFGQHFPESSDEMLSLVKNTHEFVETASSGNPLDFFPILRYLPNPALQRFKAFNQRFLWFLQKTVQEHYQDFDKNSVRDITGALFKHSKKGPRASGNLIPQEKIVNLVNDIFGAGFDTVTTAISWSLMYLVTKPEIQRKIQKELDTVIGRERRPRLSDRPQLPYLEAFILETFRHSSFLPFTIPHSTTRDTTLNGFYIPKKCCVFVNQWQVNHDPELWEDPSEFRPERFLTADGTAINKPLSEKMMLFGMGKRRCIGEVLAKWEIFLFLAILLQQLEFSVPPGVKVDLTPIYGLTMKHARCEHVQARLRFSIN
Lysosomal acid glucosylceramidase (Homo sapiens), sequence (P04062 whole entry, looked up): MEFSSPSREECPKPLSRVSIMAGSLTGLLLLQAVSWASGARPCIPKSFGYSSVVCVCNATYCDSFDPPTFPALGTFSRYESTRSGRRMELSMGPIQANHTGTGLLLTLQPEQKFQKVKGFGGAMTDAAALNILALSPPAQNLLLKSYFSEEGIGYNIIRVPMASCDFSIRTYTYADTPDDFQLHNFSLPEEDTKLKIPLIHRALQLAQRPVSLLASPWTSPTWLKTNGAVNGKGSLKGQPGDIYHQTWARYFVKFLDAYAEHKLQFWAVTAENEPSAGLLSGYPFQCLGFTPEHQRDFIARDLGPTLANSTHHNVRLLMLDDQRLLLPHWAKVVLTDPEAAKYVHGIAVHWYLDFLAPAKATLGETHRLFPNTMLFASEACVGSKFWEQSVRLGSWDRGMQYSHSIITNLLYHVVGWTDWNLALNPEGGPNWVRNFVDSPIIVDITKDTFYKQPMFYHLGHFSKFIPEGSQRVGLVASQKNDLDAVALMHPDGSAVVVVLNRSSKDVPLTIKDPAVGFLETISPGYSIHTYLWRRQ
3',5'-cyclic-AMP phosphodiesterase 4B (Homo sapiens), sequence (Q07343 whole entry, looked up): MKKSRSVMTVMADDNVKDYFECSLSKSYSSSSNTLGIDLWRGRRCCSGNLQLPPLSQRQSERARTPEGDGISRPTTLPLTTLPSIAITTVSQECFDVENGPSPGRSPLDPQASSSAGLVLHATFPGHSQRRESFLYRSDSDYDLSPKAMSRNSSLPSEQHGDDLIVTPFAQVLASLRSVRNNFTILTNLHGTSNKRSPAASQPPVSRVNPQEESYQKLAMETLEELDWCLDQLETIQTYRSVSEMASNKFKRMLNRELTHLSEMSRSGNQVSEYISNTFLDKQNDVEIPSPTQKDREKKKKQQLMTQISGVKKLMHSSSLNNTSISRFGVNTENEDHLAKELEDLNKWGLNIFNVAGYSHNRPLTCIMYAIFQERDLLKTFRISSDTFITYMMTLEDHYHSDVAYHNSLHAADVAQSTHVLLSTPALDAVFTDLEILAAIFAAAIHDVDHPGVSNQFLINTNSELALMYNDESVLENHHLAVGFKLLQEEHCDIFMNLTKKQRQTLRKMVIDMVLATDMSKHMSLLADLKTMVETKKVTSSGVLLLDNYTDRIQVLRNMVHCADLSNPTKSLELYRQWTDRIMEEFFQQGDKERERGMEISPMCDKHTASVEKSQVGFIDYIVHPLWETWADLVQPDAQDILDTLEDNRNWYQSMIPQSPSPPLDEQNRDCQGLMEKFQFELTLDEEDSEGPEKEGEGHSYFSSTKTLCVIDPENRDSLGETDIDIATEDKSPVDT
Cytochrome P450 2C19 (Homo sapiens), sequence (P33261 whole entry, looked up): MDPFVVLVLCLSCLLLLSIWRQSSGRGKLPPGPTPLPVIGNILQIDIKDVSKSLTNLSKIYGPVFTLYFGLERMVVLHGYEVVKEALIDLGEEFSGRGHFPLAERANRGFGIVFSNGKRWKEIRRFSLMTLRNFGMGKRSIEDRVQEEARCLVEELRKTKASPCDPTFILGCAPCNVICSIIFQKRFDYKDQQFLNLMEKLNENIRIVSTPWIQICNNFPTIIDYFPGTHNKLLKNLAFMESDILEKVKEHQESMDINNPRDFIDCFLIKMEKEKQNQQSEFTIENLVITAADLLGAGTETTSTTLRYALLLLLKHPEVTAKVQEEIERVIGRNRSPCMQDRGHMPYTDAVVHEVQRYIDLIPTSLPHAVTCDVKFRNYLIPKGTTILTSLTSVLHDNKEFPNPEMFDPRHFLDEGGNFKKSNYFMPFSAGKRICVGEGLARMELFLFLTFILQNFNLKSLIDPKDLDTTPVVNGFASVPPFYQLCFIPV

C/C(=N/NS(=O)(=O)c1ccc(C)cc1)P(=O)(O)O
inactive: Potency [1] > 11.4 µM | activity change, negative = inhibition [2] 1.2% | Potency [3] | activity change, negative = inhibition [4] 7.41% | activity, negative = inhibition [5] 6.08% | Potency [6] > 46 µM | Potency [7] | Potency [8]

Nc1nc2c(ncn2[C@@H]2C=C[C@@H](CO)C2)c(=O)[nH]1
inactive: Potency [1] > 11.4 µM | activity change, negative = inhibition [2] 2.92% | Potency [3] | activity change, negative = inhibition [4] 10.3% | activity, negative = inhibition [5] 5.37% | Potency [6] > 46 µM | Potency [7] | Potency [8]

COc1ccc(/C=N\NC(=O)O)cc1
inactive: Potency [1] > 11.4 µM | activity change, negative = inhibition [2] 7.79% | activity change, negative = inhibition [4] 19.9% | activity, negative = inhibition [5] 7.25% | Potency [6] > 46 µM | Potency [7] | Potency [8]
active: Potency [3] 0.501 µM

NCCNC(=S)S
inactive: activity change, negative = inhibition [2] 3.85% | activity change, negative = inhibition [3] -13.2% [at 2.29 µM] | activity change, negative = inhibition [4] -0.808% | activity, negative = inhibition [5] -0.434% | Potency [6] > 46 µM | Potency [7] | Potency [8]
active: Potency [1] 9.83 µM

N[C@@H](Cc1ccnnc1)C(=O)O
inactive: Potency [1] > 11.4 µM | activity change, negative = inhibition [2] -10.1% | activity change, negative = inhibition [3] -10.6% [at 2.29 µM] | activity change, negative = inhibition [4] 13.5% | activity, negative = inhibition [5] -4.41% | Potency [6] > 46 µM | Potency [7]

CCN1CCCCC(=N/O)/C(=N/O)CCCC1
inactive: Potency [1] > 11.4 µM | activity change, negative = inhibition [2] -1.64% | Potency [3] | activity change, negative = inhibition [4] -10.8% | activity, negative = inhibition [5] 2.5% | Potency [6] > 46 µM | Potency [7] | Potency [8]

Cn1c(=O)c2[nH]c(CSCc3ccccc3)nc2n(C)c1=O
inactive: Potency [1] > 11.4 µM | activity change, negative = inhibition [2] 12.7% | activity change, negative = inhibition [3] -15.4% [at 2.29 µM] | activity change, negative = inhibition [4] 8.43% | activity, negative = inhibition [5] 4.21% | Potency [6] > 46 µM | Potency [9] > 9.22 µM | Potency [8] | Potency [10]

NC(N)=NC(N)=Nc1ccc(S(=O)(=O)O)cc1
inactive: Potency [1] > 11.4 µM | activity change, negative = inhibition [2] 1.18% | Potency [3] | activity change, negative = inhibition [4] 0.0165% | activity, negative = inhibition [5] -0.308% | Potency [6] > 46 µM | Potency [7] | Potency [8]
